About 83,000 compounds went through this panel and 20% of them were active in at least one assay; those are over-represented in the sample as a whole.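 96-well plates, one dose, 48 hours. Percent growth reported; active if below 10.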 Calls of active or inactive are those of the source.
Test system: OVCAR-8 ovarian
Test: NCI-60 one-dose screen, 48 h (100 = growth as untreated, 0 = no growth, -100 = all killed)
Settings: 10 µM unless noted

Structure (SMILES) | growth
Nc1nc(N)nc(N2CCCCC2)n1 | 105% (inactive)
O=C1NCC2CCCC1C2 (centres undefined) | 99.3% (inactive)
Cc1cc(CO)c(O)c(CO)c1 | 105% (inactive)
C#CC(O)c1ccccc1 (centres undefined) | 103% (inactive)
COc1ccc(Br)c(C=O)c1 | 69.1% (inactive)
COC(c1ccc2c(c1)OCO2)C(C)Br (centres undefined) | 101% (inactive)
O=C(O)c1ccccc1Cc1ccc2c(c1)CCCC2 | 105% (inactive)
O=[N+]([O-])c1ccc(-c2nc(N(CCO)CCO)c3ccccc3n2)o1 | 1.65% (active)
O=Cc1ccc(Cl)c(Cl)c1 | 101% (inactive)
CCC(C)C1CCC(O)CC1 (centres undefined) | 100% (inactive)
CC(C)c1ncc([N+](=O)[O-])n1C | 97.5% (inactive)
COc1ccc(/C=C\C(=O)/C=C/c2ccc(OC)cc2)cc1 | 101% (inactive)
Nc1cc2c(cc1Cl)C(=O)c1ccccc1C2=O | 21.7% (inactive)
Cc1ccc(Cc2ccc(C)cc2)cc1 | 102% (inactive)
N#C/C(=C\c1ccc2c(c1)OCO2)c1ccccc1 | 90.1% (inactive)
CCOC(=O)c1c[nH][nH]c1=O | 105% (inactive)
O=c1[nH]c(=O)c2cc(Cl)cc(Cl)c2[nH]1 | 101% (inactive)
CC(=O)c1cc(O)ccc1O | 95.9% (inactive)
Nc1ccn(C2CC(N)C(CO)O2)c(=O)n1 (centres undefined) | 45.6% (inactive)

Structure (SMILES) | growth
CNc1ccccc1C(N)=O | 103% (inactive)
Cn1c(=O)[nH]c2ccccc2c1=O | 103% (inactive)
CCOC(=O)C(C#N)=C1CCN(C)CC1 | 93% (inactive)
NNC(=O)c1ccccc1N | 107% (inactive)
COC(CCCl)c1ccc(Cl)cc1 (centres undefined) | 96.9% (inactive)
C=CCC(OC(C)=O)c1ccc(OC)c(OC)c1 (centres undefined) | 96.7% (inactive)
COc1ccc(C2CCCCC2=O)cc1 (centres undefined) | 103% (inactive)
O=[N+]([O-])c1c(Cl)ncnc1Cl | 104% (inactive)
CCN(CC)c1ccc2nc3ccc(N=Nc4ccc(N(C)C)cc4)cc3[n+](-c3ccccc3)c2c1 | 5.08% (active)
c1ccc2[nH]c(Cc3nc4ccccc4[nH]3)nc2c1 | 112% (inactive)
CC1=CC(=Nc2ccc(N(C)C)cc2)C=C(C)C1=O | 88.9% (inactive)
N#CCCN1C(=O)CCC1C(=O)O (centres undefined) | 98.1% (inactive)
O=C(O)Cc1cccc2ccccc12 | 110% (inactive)
Cc1nc(C)c(C(=O)O)cc1C(=O)O | 115% (inactive)
Clc1ccc(/C=C/c2ccccn2)cc1 | 105% (inactive)
N#CC1(O)CCCCC1 | 94.3% (inactive)
CCNc1ncnc2[nH]ncc12 | 72.3% (inactive)
CC12CCC3c4ccc(O)cc4CCC3C1CCC2=O (centres undefined) | 100% (inactive)

Test system: OVCAR-5 ovarian
Test: as above
Settings: 10 µM unless noted

Structure (SMILES) | growth
Nc1nc(N)nc(N2CCCCC2)n1 | 102% (inactive)
O=C1NCC2CCCC1C2 (centres undefined) | 107% (inactive)
Cc1cc(CO)c(O)c(CO)c1 | 101% (inactive)
C#CC(O)c1ccccc1 (centres undefined) | 101% (inactive)
COc1ccc(Br)c(C=O)c1 | 93.1% (inactive)
COC(c1ccc2c(c1)OCO2)C(C)Br (centres undefined) | 101% (inactive)
O=C(O)c1ccccc1Cc1ccc2c(c1)CCCC2 | 104% (inactive)
O=[N+]([O-])c1ccc(-c2nc(N(CCO)CCO)c3ccccc3n2)o1 | -5.6% (active)
O=Cc1ccc(Cl)c(Cl)c1 | 99.8% (inactive)
CCC(C)C1CCC(O)CC1 (centres undefined) | 108% (inactive)
CC(C)c1ncc([N+](=O)[O-])n1C | 103% (inactive)
COc1ccc(/C=C\C(=O)/C=C/c2ccc(OC)cc2)cc1 | 107% (inactive)
Nc1cc2c(cc1Cl)C(=O)c1ccccc1C2=O | 58.5% (inactive)
Cc1ccc(Cc2ccc(C)cc2)cc1 | 99.1% (inactive)
N#C/C(=C\c1ccc2c(c1)OCO2)c1ccccc1 | 79.6% (inactive)
CCOC(=O)c1c[nH][nH]c1=O | 94.8% (inactive)
O=c1[nH]c(=O)c2cc(Cl)cc(Cl)c2[nH]1 | 116% (inactive)
CC(=O)c1cc(O)ccc1O | 99.9% (inactive)
Nc1ccn(C2CC(N)C(CO)O2)c(=O)n1 (centres undefined) | 108% (inactive)

Structure (SMILES) | growth
CNc1ccccc1C(N)=O | 117% (inactive)
Cn1c(=O)[nH]c2ccccc2c1=O | 123% (inactive)
CCOC(=O)C(C#N)=C1CCN(C)CC1 | 111% (inactive)
NNC(=O)c1ccccc1N | 89.8% (inactive)
COC(CCCl)c1ccc(Cl)cc1 (centres undefined) | 96.2% (inactive)
C=CCC(OC(C)=O)c1ccc(OC)c(OC)c1 (centres undefined) | 113% (inactive)
COc1ccc(C2CCCCC2=O)cc1 (centres undefined) | 96.9% (inactive)
O=[N+]([O-])c1c(Cl)ncnc1Cl | 85.7% (inactive)
CCN(CC)c1ccc2nc3ccc(N=Nc4ccc(N(C)C)cc4)cc3[n+](-c3ccccc3)c2c1 | -58.2% (active)
c1ccc2[nH]c(Cc3nc4ccccc4[nH]3)nc2c1 | 92% (inactive)
CC1=CC(=Nc2ccc(N(C)C)cc2)C=C(C)C1=O | 108% (inactive)
N#CCCN1C(=O)CCC1C(=O)O (centres undefined) | 105% (inactive)
O=C(O)Cc1cccc2ccccc12 | 102% (inactive)
Cc1nc(C)c(C(=O)O)cc1C(=O)O | 97.5% (inactive)
Clc1ccc(/C=C/c2ccccn2)cc1 | 112% (inactive)
N#CC1(O)CCCCC1 | 98.2% (inactive)
CCNc1ncnc2[nH]ncc12 | 104% (inactive)
CC12CCC3c4ccc(O)cc4CCC3C1CCC2=O (centres undefined) | 112% (inactive)

Source: PubChem BioAssay (NCI)
